Binding signal data for three sequences are collected here from publication PMC8384837, “Expanding the binding specificity for RNA recognition by a PUF domain”.

Chain of PUM1 PUF domain R1-RAS (Q14671 828-1176 S863R/R864A/Q867S): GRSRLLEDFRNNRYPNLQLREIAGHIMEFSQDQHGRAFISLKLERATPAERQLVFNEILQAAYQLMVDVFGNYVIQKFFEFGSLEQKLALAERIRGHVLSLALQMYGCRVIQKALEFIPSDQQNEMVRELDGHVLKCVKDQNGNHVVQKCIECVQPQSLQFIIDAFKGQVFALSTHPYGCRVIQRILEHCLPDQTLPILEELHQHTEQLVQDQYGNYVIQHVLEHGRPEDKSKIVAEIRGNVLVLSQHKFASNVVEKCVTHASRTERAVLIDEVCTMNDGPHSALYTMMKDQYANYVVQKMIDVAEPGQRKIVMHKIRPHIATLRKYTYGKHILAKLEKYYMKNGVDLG

The test has as its target PUM1 PUF domain R1-RAS (Homo sapiens, UniProt Q14671 828-1176, S863R;R864A;Q867S). Put plainly: yeast three-hybrid, YBZ-1, SC-Leu-His + 0.5 mM 3-AT, 4 days. As to conditions: tags: N-Gal4 AD-HA kept; label: inside an RPR1-promoter hybrid RNA with tandem MS2 sites; ssRNA. The procedure, abridged:
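Sequencing with Illumina followed PCR amplification of the repeat regions from transformants grown four days on SC-Leu (input) or SC-Leu-His + 0.5 mM 3-AT (selection). The transformants were strain YBZ-1 with a LexA–MS2 coat fusion and a HIS3 reporter, carrying Pumilio-1 PUF domain libraries and matching RNA elements. The interaction score is the log change in variant frequency from input to selection, computed in log2 with a pseudocount of 1 for absent variants.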
For “GGCUAGAACUAGUGGAUCCCCCGGCGCCCGGCGGCUCGAGCCCGGGUAAGUGUAAAUCGUCUGCAUGCCGCCGGGCGCCAUGCCUGCAGGUCGACUCUAGAAAACAUG”, the binding signal is 3.1 log2 enrichment (interaction score).
Next, “GGCUAGAACUAGUGGAUCCCCCGGCGCCCGGCGGCUCGAGCCCGGGUAAGUGUAAAUUGUCUGCAUGCCGCCGGGCGCCAUGCCUGCAGGUCGACUCUAGAAAACAUG”: 2.89 log2 enrichment (interaction score); “GGCUAGAACUAGUGGAUCCCCCGGCGCCCGGCGGCUCGAGCCCGGGUAAGUGUAAAUGGUCUGCAUGCCGCCGGGCGCCAUGCCUGCAGGUCGACUCUAGAAAACAUG”: 1.5 log2 enrichment (interaction score).
